Source: PubChem BioAssay AID1159580 (chemical genetic matrix, 2015)
In all, about 5,500 compounds went through this assay and about 2,000 (36%) were called active. Not shown: some 18% with an inconclusive outcome. Cut-off read from the data, not from the text of the source: active = normalized growth mostly below about 0.91 (no sharp cut-off); inconclusive = no clear call, values can overlap the other calls; inactive = mostly above about 0.92. Some of the results follow.

Assay: chemical genetic growth profiling, strain panel (AID 1159580);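 note: tested at 20 µM; growth read once vehicle control cultures reached saturation at 30 °C; 1 = growth at the plate median or of vehicle wells; lower values mean less growth of the strain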
Settings: S. cerevisiae deletion strains, growth OD

Measured: normalized growth

CSc1ccc(/C=C(\C)[N+](=O)[O-])cc1
active: locus YAR019C, strain CDC15, stronger effect = lower value 0.0932 | locus YBL105C, strain PKC1, stronger effect = lower value 0.0831 | locus YBR135W, strain CKS1, stronger effect = lower value 0.0817 | locus YBR136W, strain MEC1, stronger effect = lower value 0.0817 | locus YBR160W, strain CDC28, stronger effect = lower value 0.0827 | locus YDL017W, strain CDC7, stronger effect = lower value 0.0813 | locus YDL028C, strain MPS1, stronger effect = lower value 0.0841 | locus YDL101C, strain DUN1, stronger effect = lower value 0.1 | locus YDL108W, strain KIN28, stronger effect = lower value 0.0841 | locus YDL214C, strain PRR2, stronger effect = lower value 0.0925 | locus YDR052C, strain DBF4, stronger effect = lower value 0.103 | locus YDR054C, strain cdc34, stronger effect = lower value 0.0952 | locus YDR226W, strain ADK1, stronger effect = lower value 0.09 | locus YDR477W, strain SNF1, stronger effect = lower value 0.104 | locus YER123W, strain YCK3, stronger effect = lower value 0.0983 | locus YER133W, strain GLC7, stronger effect = lower value 0.0958 | locus YFL009W, strain cdc4, stronger effect = lower value 0.0931 | locus YFL029C, strain CAK1, stronger effect = lower value 0.0921 | locus YFR003C, strain YPI1, stronger effect = lower value 0.0893 | locus YFR019W, strain FAB1, stronger effect = lower value 0.092 | locus YFR028C, strain CDC14, stronger effect = lower value 0.0831 | locus YGR040W, strain KSS1, stronger effect = lower value 0.103 | locus YGR052W, strain FMP48, stronger effect = lower value 0.138 | locus YGR092W, strain DBF2, stronger effect = lower value 0.105 | locus YHR030C, strain SLT2, stronger effect = lower value 0.132 | locus YHR079C, strain IRE1, stronger effect = lower value 0.122 | locus YHR082C, strain KSP1, stronger effect = lower value 0.141 | locus YHR205W, strain SCH9, stronger effect = lower value 0.00725 | locus YIL147C, strain SLN1, stronger effect = lower value 0.0876 | locus YJL095W, strain BCK1, stronger effect = lower value 0.142 | locus YJL157C, strain FAR1, stronger effect = lower value 0.084 | locus YJR016C, strain ILV3, stronger effect = lower value 0.0861 | locus YJR066W, strain TOR1 (second series), stronger effect = lower value 0.0953 | locus YJR066W, strain TOR1, stronger effect = lower value 0.158 | locus YKL048C, strain ELM1, stronger effect = lower value 0.106 | locus YKL067W, strain YNK1, stronger effect = lower value 0.0912 | locus YKL101W, strain HSL1, stronger effect = lower value 0.103 | locus YKL193C, strain SDS22, stronger effect = lower value 0.0867 | locus YKL203C, strain TOR2, stronger effect = lower value 0.115 | locus YLR113W, strain HOG1, stronger effect = lower value 0.176 | locus YLR133W, strain CKI1, stronger effect = lower value 0.0883 | locus YLR403W, strain SFP1, stronger effect = lower value -0.00294 | locus YML070W, strain DAK1, stronger effect = lower value 0.0932 | locus YMR001C, strain CDC5, stronger effect = lower value 0.0857 | locus YMR205C, strain PFK2 (second series), stronger effect = lower value 0.0912 | locus YMR277W, strain FCP1, stronger effect = lower value 0.0923 | locus YNL006W, strain LST8, stronger effect = lower value 0.088 | locus YNL020C, strain ARK1, stronger effect = lower value 0.0937 | locus YNL161W, strain CBK1, stronger effect = lower value 0.0836 | locus YNL183C, strain NPR1, stronger effect = lower value 0.129 | locus YNL207W, strain RIO2, stronger effect = lower value 0.0937 | locus YNL222W, strain SSU72, stronger effect = lower value 0.0888 | locus YNL307C, strain MCK1 (second series), stronger effect = lower value 0.103 | locus YOL078W, strain AVO1, stronger effect = lower value 0.0847 | locus YOL136C, strain PFK27, stronger effect = lower value 0.0905 | locus YOR061W, strain CKA2, stronger effect = lower value 0.0875 | locus YOR119C, strain RIO1, stronger effect = lower value 0.109 | locus YOR231W, strain MKK1, stronger effect = lower value 0.137 | locus YOR329C, strain SCD5, stronger effect = lower value 0.0819 | locus YPL031C, strain PHO85, stronger effect = lower value 0.11 | locus YPL153C, strain RAD53, stronger effect = lower value 0.112 | locus YPL204W, strain HRR25, stronger effect = lower value 0.0976 | locus YPL209C, strain IPL1, stronger effect = lower value 0.0829 | locus YPL256C, strain CLN2, stronger effect = lower value 0.156 | locus YPR025C, strain CCL1, stronger effect = lower value 0.0822 | locus YPR106W, strain ISR1, stronger effect = lower value 0.0856 | locus YPR111W, strain DBF20, stronger effect = lower value 0.188 | strain NNK1, stronger effect = lower value 0.0909 | strain TSCII, stronger effect = lower value 0.0882
